MenB inh = blocks the Mycobacterium tuberculosis MenB enzyme; P9WNP5; MenB enzyme assay, absorbance read-out; inhibition, % (no concentration beside the values); hit rate 0.43% among 100,000; AID 540299; in the data active means inhibition above about 21%, passing the limit was not always enough
PV pol inh = poliovirus RNA polymerase inhibition | poliovirus polymerase elongation, fluorescence polarization; hits give low values | % elongation, % (compound at 16.7 µg/mL) | hit rate 0.66% among 150,000 | AID 588519; in the data active means % elongation below about 90%
Target sequence (P03300 1749-2209 limits assumed): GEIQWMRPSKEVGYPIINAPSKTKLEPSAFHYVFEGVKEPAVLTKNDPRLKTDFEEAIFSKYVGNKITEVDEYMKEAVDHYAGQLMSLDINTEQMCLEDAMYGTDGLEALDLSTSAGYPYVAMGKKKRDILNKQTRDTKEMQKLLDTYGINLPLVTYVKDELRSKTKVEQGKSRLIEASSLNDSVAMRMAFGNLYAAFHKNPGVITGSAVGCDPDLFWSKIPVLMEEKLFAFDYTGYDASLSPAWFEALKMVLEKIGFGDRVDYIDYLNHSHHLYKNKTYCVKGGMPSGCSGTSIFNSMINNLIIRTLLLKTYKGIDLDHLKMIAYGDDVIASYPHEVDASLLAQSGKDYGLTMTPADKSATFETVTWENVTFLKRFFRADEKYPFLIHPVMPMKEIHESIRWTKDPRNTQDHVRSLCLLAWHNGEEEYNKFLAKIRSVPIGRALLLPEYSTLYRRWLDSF
AID504770 = E. coli YBA685 growth inhibition, screen for V. cholerae RctB inhibitors. z-score (test concentration not listed). hit rate 0.27% among 130,000. AID 504770. E. coli YBA685 rctB-dependent plasmid, OD600 growth, 3 h; hits give low values; in the data active means z-score below about -2, passing the limit was not always enough
MbtI inh = MbtI salicylate synthase inhibition. hit rate 0.89% among 100,000. purified MbtI enzyme, fluorescence intensity read-out. P9WFX0. AID 493033. inhibition, % (no concentration beside the values); in the data active means inhibition mostly above about 56%, no sharp cut-off; inactive means mostly below about 77%
Starred values were filed as active, the others as inactive; . = not tested or not shown. Only some compounds are listed: those with a hit (about 1.5% of all), similar ones and a draw of the others.

SMILES	MenB inh	PV pol inh	AID504770	MbtI inh
Cc1ccc(-c2cn3c4ccccc4nc3n2CCCN2CCCCC2)cc1	-8.6	90.0*	-0.85	.
CCCn1c2c(c(O)c(C(=O)Nc3ccccc3F)c1=O)CCCC2	47.9*	101.0	-0.45	-3.0
S=c1[nH]ncn1/N=C/c1ccccc1	7.5	100.0	0.65	86.1*
CCNc1nc(-c2ccccc2)cs1	.	.	-0.05	.
O=S(=O)(c1ccc(Br)cc1)N1CCNCC1	6.0	104.0	0.5	.
Cn1c(CNC(=O)c2ccccc2)n[nH]c1=S	3.8	104.0	-0.5	36.1
O=C(O)CCc1nnc2ccc(NCCCN3CCCC3=O)nn12	-8.9	101.0	-0.55	3.7
COC(=O)c1c(NC(=S)NCc2ccco2)sc2c1CCC2	-11.0	99.0	-0.7	60.8*
COC(=O)c1nc(S(C)(=O)=O)ncc1Cl	-7.4	96.0	-2.7*	12.3
Cc1c(C(=O)NNc2ncnc3sc4c(c23)CCCC4)oc2ccccc12	-21.3	104.0	-4.25*	-5.5
CCn1c(-c2cc(OC)ccc2OC)csc1=Nc1ccc(O)cc1	-37.5	87.0*	-0.15	65.8*
COC(=O)C1=C(NC(=O)c2ccccc2)CCS1	.	.	-0.9	.
COc1ccc(S(=O)(=O)N2CCN(c3cccc4[nH]ccc34)CC2)cc1OC	-24.3	102.0	-0.5	-11.6
O=C1C2CCCC2=NN1c1ccccc1 (centres undefined)	-12.5	106.0	0.6	58.8*
CCCNc1nc(Cl)nc(Cl)n1	-56.3	101.0	0.55	-2.5
CC(C)Cn1c(O)c(C2=c3ccccc3=NC2=O)c2ccccc21	.	103.0	0.35	-2.2
CNc1sc(C(=O)c2cccs2)c(N)c1-c1nc2ccccc2s1	-42.6	110.0	1.65	97.0*
c1nncn1/N=C1/CCCc2nonc21	-44.3	98.0	-1.2	84.0*
COC(=O)c1cccc(N2C(=O)C3C4C=CC(C)(O4)C3C2=O)c1 (centres undefined)	-4.9	101.0	-0.65	98.8*
CSc1ccc(CN(C)CC(=O)NC2(C#N)CCCC2)cc1	-3.0	99.0	0.1	10.6
Cc1cccc(Cl)c1-n1sc(=O)n(CC2CC2)c1=O	-5.6	96.0	-1.55	72.1*
O=S(=O)(NC1=NCCS1)c1ccc(N=NN2CCCCC2)cc1	-12.5	102.0	-1.3	-14.9
Nc1nc(NC(=O)CCC(=O)O)nn1-c1ccccc1	30.3*	102.0	-0.55	4.8
COc1ccccc1NS(=O)(=O)c1ccc2oc(=S)n(CN3CCCC3)c2c1	-11.7	103.0	-0.75	12.6
O=C(O)c1coc(=O)c(Br)c1	.	.	-4.7*	-12.2
SMILES	MenB inh	PV pol inh	AID504770	MbtI inh
CC(O)c1nc2ccccc2s1 (centres undefined)	-22.6	100.0	-0.55	8.7
CC(=O)Nc1[nH]c2ccccc2c1O	.	.	-0.95	-3.5
Clc1cccc(-c2nc(NCCN3CCOCC3)nc3c2COc2ccccc2-3)c1	-2.4	101.0	-0.5	-36.3
OC(COc1ccc2cc(Br)ccc2c1)Cn1cccn1 (centres undefined)	27.5*	103.0	0.4	.
C=CCNC(=O)CC1Nc2ccccc2NC1=O (centres undefined)	-9.2	100.0	-0.9	-52.2
O=C1CN(/N=C/c2ccc(-c3ccc([N+](=O)[O-])cc3)o2)C(=O)N1	-4.5	100.0	.	17.1
COc1ccc(NC(=O)c2nc(S(C)(=O)=O)ncc2Cl)cc1Cl	-8.7	102.0	-0.85	88.0*
Cc1ccsc1C=Nc1ccc(O)cc1	-28.3	100.0	2.2	95.7*
Cc1ccc(S(=O)(=O)Nc2ccc(N=NN3CCCCC3)cc2)cc1	-57.3	100.0	-6.85*	20.1
CN1CCC(N(C)C(=O)c2cc3sc4ccccc4c3s2)CC1	.	101.0	1.3	-5.5
CCc1cccc(NC(=O)CN(C2=NC3CS(=O)(=O)CC3S2)c2cccc(C)c2)c1 (centres undefined)	-10.5	100.0	-2.45*	-4.5
Cc1cccc(C(=O)NCc2n[nH]c(=S)n2-c2ccccc2)c1	1.6	102.0	1.6	58.5*
FC(F)(F)c1cc(C(F)(F)F)n2[nH]c(=S)nc2n1	-102.6	98.0	-0.3	95.7*
CCOC(=O)Cc1csc(SCC(=O)NC(C)(C)C)n1	-22.0	104.0	0.6	2.5
C=C(C)c1ccccc(=O)c1O	.	.	-5*	.
O=C(COC(=O)c1ccc(Cl)s1)c1ccc2[nH]c(=O)[nH]c2c1	-12.4	79.0*	0.4	5.2
Nc1nonc1C(=O)NCCN=Cc1ccccc1O	-8.7	106.0	-0.75	5.8
N#Cc1c(F)cccc1NCCO	.	.	-1.05	.
O=C(Nc1ccc(Cl)cc1Cl)c1c(O)c2c(n(Cc3ccco3)c1=O)CCCC2	-2.9	103.0	0.15	.
N/C(=N/OC(=O)Nc1ccccc1)C1COc2ccccc2O1 (centres undefined)	16.1	101.0	0.1	4.8
COc1ccc(-c2n[nH]c(=S)n2/N=C/c2c(C)nn(-c3ccccc3)c2C)cc1OC	-17.2	101.0	0.9	1.8
CC(C)(C)c1ccc(NNC(=O)c2ccno2)cc1	-35.5	104.0	-0.05	-2.9
COc1ccc(NC(=O)CN2C(=O)c3ccccc3Sc3ccc(C(=O)N4CCCC4)cc32)c(OC)c1	.	.	-0.8	.
COC(=O)c1c(-c2ccccc2)csc1N	-19.0	94.0	-0.75	58.8*
NC(=S)NNc1ccc(S(N)(=O)=O)cc1	3.4	101.0	-0.5	51.5*
SMILES	MenB inh	PV pol inh	AID504770	MbtI inh
CC1=CC(=C(C#N)C#N)C=C(C)N1CCc1ccc(S(N)(=O)=O)cc1	-21.2	97.0	-0.4	94.2
CCc1c(CN2CCN(c3cccc(C)c3C)CC2)csc1C	.	56.0*	.	.
O=c1[nH]c(SCc2ccccc2)nc2ccccc12	.	.	0.5	40.0
O=C(CCNS(=O)(=O)c1ccccc1)N1CCCC1	1.5	102.0	0.25	-7.8
O=C(CC1(c2ccc(Cl)cc2)C(=O)c2ccccc2C1=O)N1CCOCC1	-35.4	104.0	-0.95	-8.2
COc1cc2c3nc4n(c(=O)c3n(C)c2cc1OC)CCS4	-19.0	103.0	0.7	89.7
CC1=NN(c2ccccc2)C(=O)/C1=C/c1ccc(-c2ccccc2)o1	7.2	99.0	0.85	1.1
CN(C)c1ccc(/C=C/C(=C(C#N)C#N)C2CC2)cc1	-10.3	106.0	-0.6	-11.5
CC1(C)CCC2=C(O1)c1ccccc1C(=O)C2=O	8.2	89.0*	.	2.4
Cc1cc(C)nc(SCC(=O)OCC(=O)c2ccc3[nH]c(=O)[nH]c3c2)n1	1.7	101.0	-0.6	0.0
O=C(Cc1cnn(-c2ccccc2)c1)c1ccc(O)c(O)c1O	-6.6	100.0	0.65	81.6*
CCNC(=O)CCOc1cccc(C)c1	1.7	52.0*	-0.05	0.5
